Platelet DG rel: modulates dense granule release in human platelets. human platelet-rich plasma, SFLLRN dense granule ATP release, luminescence. inhibition, %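 (compounds screened at 7.5 µM in platelet-rich plasma)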. 300,000 tested, 0.22% active;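 active = mean replicate score, as percent of positive control, at or above 50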
CHT allo act: allosterically activates the human high affinity choline transporter; AID 488977; CHT-expressing cells, membrane potential dye, choline EC20; active compounds read high; LV-AA mutant CHT in HEK293 cells; 310,000 tested, 0.49% active; Q9GZV3; B-score at 10 µM;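 active = initial fluorescence not abnormally high and integrated response B-score, plate-corrected, over 3 SD above library mean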
Target sequence (Q9GZV3 whole entry, looked up): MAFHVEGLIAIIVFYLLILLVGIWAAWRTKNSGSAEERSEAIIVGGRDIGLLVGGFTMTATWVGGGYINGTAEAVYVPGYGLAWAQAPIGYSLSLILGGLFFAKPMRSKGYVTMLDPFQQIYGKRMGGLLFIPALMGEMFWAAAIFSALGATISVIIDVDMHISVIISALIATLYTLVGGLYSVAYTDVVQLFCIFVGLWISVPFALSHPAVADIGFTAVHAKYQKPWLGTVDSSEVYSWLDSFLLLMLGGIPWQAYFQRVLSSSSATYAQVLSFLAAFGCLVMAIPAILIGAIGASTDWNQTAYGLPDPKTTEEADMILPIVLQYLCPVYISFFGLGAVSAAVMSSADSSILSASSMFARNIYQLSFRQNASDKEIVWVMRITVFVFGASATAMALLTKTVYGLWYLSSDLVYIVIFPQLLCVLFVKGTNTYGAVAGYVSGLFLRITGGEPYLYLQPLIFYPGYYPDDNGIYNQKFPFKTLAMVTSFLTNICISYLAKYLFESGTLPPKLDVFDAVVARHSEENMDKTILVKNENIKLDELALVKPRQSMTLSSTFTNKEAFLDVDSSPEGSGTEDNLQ
VLA-4 inh: inhibition in a human VLA-4 binding assay; 330,000 tested, 0.2% active; inhibition, % (about 7 µM as worked out from the volumes in the protocol); VLA-4 expressing cells, ligand binding flow cytometry; AID 2557; in the data active = inhibition above about 50%
AI-2 QS mod: modulators of Vibrio harveyi AI-2 quorum sensing system. 300,000 tested, 0.4% active. Vibrio harveyi JMH597 AI-2 luminescence/OD600 ratio, 9 h; active compounds read low; strain lacks LuxN and CqsS sensors; 0 = neutral-control median. activity change, % at 7.5 µM; in the data active = activity change below about -75%, passing the limit was not always enough;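 also: luminescence divided by OD600 gain over 9 h not by final OD600 alone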
HIF act: HIF pathway transcriptional activation; activation, % at 7.5 µM (by protocol); 300,000 tested, 0.32% active; U2OS HRE-luciferase reporter, luminescence; normalized: DMSO 0%, desferrioxamine 100%;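 active = mean activation of at least 10% of the iron chelator positive control signal, with at least half of replicates also reaching 10%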
CHT inh: inhibitors of human choline transporter CHT | Q9GZV3 | CHT-expressing cells, membrane potential dye, choline response; active compounds read low | B-score at 10 µM | 310,000 tested, 0.86% active | AID 488975;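 active = B-score over 3 SD under the library average, and starting fluorescence ratio not unusually high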;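 also: choline stimulus applied at its EC90 after an EC20 pre-addition; B-score computed on integrated fluorescence ratio after choline addition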
CHT activ conf: confirmation of human choline transporter (CHT) activators; activation, % at 10 µM; 2,500 tested, 91% active; shares compounds with CHT allo act; CHT-expressing cells, membrane potential dye fluorescence (FDSS); % of choline EC20–EC90 response window; HEK293 expressing CHT LV-AA mutant; choline added at its EC20; AID 504833;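 active = primary screen active, with duplicate mean activation above negative control mean plus 3 SD, cut at about 11% in these data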
HEK293 MP dye: counter-screen for CHT activators: effect in parental HEK293 cells; shares compounds with CHT allo act; ratio readout change at 10 µM, hits read low; membrane potential dye fluorescence (FDSS); measured after EC20 choline addition; 2,500 tested, 62% active;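 active = duplicate-averaged ratio beyond 3 SD from buffer wells, up or down, though filed actives are nearly all decreases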
Numbers stand for hits; n = inactive; x = no result shown. Rows were chosen to be rich in hits. Some 2.2% of all compounds tested hit in one or more screens of this group.

SMILES | Platelet DG rel | CHT allo act | VLA-4 inh | AI-2 QS mod | HIF act | CHT inh | CHT activ conf | HEK293 MP dye
COc1ccc(OC)c(N/C=C/C(=C(C#N)C#N)N(C)C)c1 | n | n | n | n | n | n | x | x
Cc1ccccc1Nc1nc(N)c2ccccc2n1 | 58 | 6.8 | n | n | x | n | 11 | -44
N#CCC(=O)NNc1c([N+](=O)[O-])cc(C(F)(F)F)cc1[N+](=O)[O-] | n | n | n | n | n | n | 27.4 | -44.3
CC1CCCN(c2ccc([N+](=O)[O-])cc2C(=O)c2ccccc2)C1 (stereo not drawn) | n | 7.6 | n | n | n | n | 27 | n
Cc1ccc(OCC(O)Cn2c(=N)n(CCN3CCCCC3)c3ccccc32)cc1 (stereo not drawn) | n | 9.6 | n | n | n | n | 20 | n
CCn1cc(C(=O)OCC(=O)N2C(C)CCCC2C)c(=O)c2ccc(C)nc21 (stereo not drawn) | n | n | n | n | n | n | 38.7 | -28.8
COC(=O)c1ccc(N2CCC(c3cc(-c4ccc(OC)cc4)n[nH]3)CC2)c([N+](=O)[O-])c1 | n | n | n | n | n | n | x | x
COc1ccc(NS(=O)(=O)c2cccc(C(=O)NCC(c3ccco3)N3CCCC3)c2)cc1 (stereo not drawn) | n | n | n | n | n | n | x | x
CCCN(CCC)C1=CC(=[N+]2CCCC2)CC(C)(C)C1 | n | 12 | n | n | n | n | 35 | n
O=C/C=C/c1coc2ccc3ccccc3c2c1=O | n | n | n | n | n | n | x | x
COc1ccc(-c2cn3cccnc3n2)cc1F | n | n | n | n | n | n | 15.0 | -32.9
CC(OC(=O)c1ccc(Cl)c(S(=O)(=O)N2CCCC2)c1)C(=O)NC1CCCCC1C (stereo not drawn) | n | n | n | n | n | n | x | x
CC(C)C(=O)N1CCN(c2ccccc2NC(=O)c2ccc(C#N)cc2F)CC1 | n | 7.66 | n | n | n | n | 54.4 | n
CCC1CCCCN1C(=S)NC(=O)c1cccc([N+](=O)[O-])c1 (stereo not drawn) | n | n | n | n | n | n | x | x
COc1ccc(C(=O)C[n+]2ccc3ccccc3c2C)cc1 | n | n | n | n | n | n | 48 | -32
CCOCCCN(C)C1CCN(C(=O)c2oc3ccccc3c2NC(=O)Cc2ccc([N+](=O)[O-])cc2)CC1 | n | n | n | n | n | n | x | x
Cc1cc(=O)n2nc(-c3ccccc3)sc2c1C#N | n | 6.43 | n | n | n | n | 28.7 | -26.5
CN(Cc1ccccc1)C(=O)c1cccc(NC(=O)C2CCCN(C(=O)OC(C)(C)C)C2)c1 (stereo not drawn) | x | x | n | x | x | x | x | x
CC(C)CCNC(=O)COc1ccc2c(c1)C(=O)CC(C)(C)O2 | n | n | n | n | n | n | x | x
N=c1c(C(=O)NC2CCCC2)cc2c(=O)n3ccccc3nc2n1C1CCCCC1 | n | n | n | n | n | n | 48 | -35
CCOC(=O)C1CC(C)=C(C)CC1C(=O)O (stereo not drawn) | n | n | n | n | n | n | x | x
CN=C1c2c(-c3ccccc3)c3cc(OC)ccc3n2CCN1C | n | 8 | n | n | n | n | 43 | -53
CC(C(=O)O)N1C(=O)C2C3CC(C2C1=O)C1C(c2ccccc2)c2sc(=O)[nH]c2SC31 (stereo not drawn) | n | n | n | n | n | n | x | x
O=C(/C=C/c1ccccc1Cl)NNC(=O)c1cccs1 | n | n | n | n | n | n | x | x
O=C(O)/C=C/c1cccc(NC(=O)c2ccc(Cl)cc2)c1 | n | n | n | n | n | n | x | x
SMILES | Platelet DG rel | CHT allo act | VLA-4 inh | AI-2 QS mod | HIF act | CHT inh | CHT activ conf | HEK293 MP dye
CCN1C(=O)CC(c2ccccc2)CC1=O | n | n | n | n | n | n | x | x
Cc1ccc(S(=O)(=O)c2nc(-c3ccco3)oc2SC(C)C)cc1 | n | n | n | x | n | n | 15 | n
CCOC(=O)c1c[nH]c2nc(C)ccc2c1=O | n | 10 | n | n | n | n | 63 | -63
COc1ccc(OC)c(NS(=O)(=O)c2ccc(N3CCCC3=O)cc2)c1 | n | 9.1 | n | n | n | n | 37 | n
C=CC[n+]1c(-c2ccc(Cl)cc2Cl)csc1Nc1c(C)n(C)n(-c2ccccc2)c1=O | n | 8.4 | n | n | n | n | n | n
CCc1ccccc1NC(=O)CN1CCN(C(=O)CN2C(=O)NC3(CCCC3)C2=O)CC1 | x | x | n | x | x | x | x | x
Cc1ccnc(SCc2cn3c(C)cccc3n2)n1 | n | 7 | n | n | n | n | 27 | -46
COc1cccc(C(=O)NCC(c2cccs2)N2CCc3ccccc32)c1 (stereo not drawn) | n | 6.4 | n | n | n | n | 25 | n
Cc1ccc2cccc(OCc3nnc(SCC(=O)O)n3C)c2n1 | n | n | n | n | n | n | 50.7 | -53.2
COc1c(N2CCN[C@H](C)C2)c(F)cc2c(=O)c(C(=O)O)cn(C3CC3)c12 | n | 6.3 | n | n | n | n | 31 | -40
COc1ccc(C(=O)NNC2=NCCCCC2)cc1 | n | n | n | n | n | n | x | x
O=[N+]([O-])c1cccc(-c2nc(-c3ccncc3)no2)c1 | n | 7.1 | n | n | n | n | 44 | -43
Cc1ccc(OCC(O)Cn2nc(C)cc2C)cc1 (stereo not drawn) | n | n | n | n | n | n | x | x
Cn1c(=N)n(CC(O)c2ccco2)c2ccccc21 (stereo not drawn) | n | n | n | n | n | n | x | x
Cn1c(N=Nc2ccccc2)nc2ccccc21 | 72 | 6.4 | n | n | n | n | 29 | -53
C/C(=N\Nc1ccccn1)c1ccc(C#N)cc1 | n | n | n | n | n | n | 30 | -56
CC(=O)N/N=C/c1cc(C(C)(C)C)cc(/C=N/NC(C)=O)c1O | n | 8.4 | n | n | n | n | 64 | -50
Cc1sc(NC(=O)c2ccccc2)c(C(=O)NCCN(C)C)c1C | n | n | n | n | n | n | 36.7 | -57.3
COc1ccc(COC(=O)c2cc([N+](=O)[O-])ccc2N2CCOCC2)cc1F | n | 9.4 | n | n | n | n | 67 | n
Fc1ccc(-c2cn(-c3ccccc3)c3[n+]2CCS3)cc1 | n | n | n | n | n | n | 51 | -42
Cc1ccnc(Nc2nc(-c3ccc(O)cc3O)cs2)c1 | n | n | n | x | n | n | x | x
COCCN1Cc2cccc(C(=O)Nc3cccnc3)c2C1=O | x | 6.5 | n | x | x | n | 40 | -41
Cc1nc2sc(C(N)=O)c(N)c2c2c1CCCC2 | n | n | n | n | n | n | x | x
CCC(C)NC(=O)/C=C/c1cccs1 (stereo not drawn) | n | n | n | n | n | n | x | x
Cc1ccccc1C(=O)N1CCC(C(=O)Nc2ccc(F)cc2)CC1 | n | n | n | n | n | n | x | x
COc1ccc(NC(=O)C2Cc3cccc(OC)c3O/C2=N\O)cc1 (stereo not drawn) | n | n | n | n | n | n | x | x
